Test results taken from PubChem BioAssay AID2061310 (National Center for Advancing Translational Sciences (NCATS), 2025).
Inconclusive results are not listed. Values without a mark were called inactive. Calls of active or inactive are those of the source. Calls follow the shape of the dose curve; as a rule, active = well fitted curve in the direction sought with a large enough effect; inconclusive = small, poorly fitted or top-dose-only effect, or another doubt; inactive = no such curve, though single readings can be large or run the other way.

biological target: Retinal dehydrogenase 2 (Homo sapiens) (UniProt O94788); assay: qHTS for Inhibitors of the Aldehyde Dehydrogenase Family (ALDH1A2) Validation screens; conditions: fluorescence read-out; Potency: ALDH1A2 inhibition qHTS validation; series mostly up to 49.8 µM; activity, negative = inhibition: at the top concentration

Row | SMILES | activity, negative = inhibition | Potency
1 | CCOC(=O)CNS(=O)(=O)c1cc(-c2nnc(Nc3cccc(O)c3)c3ccccc23)ccc1C | -1.24% | 
2 | O=C(OC1C[C@@H]2CC3C[C@H](C1)N2CC3=O)c1c[nH]c2ccccc12 (some centres undefined) | 17.5% | 
3 | CCOc1ccc(-c2cc(C(=O)N3CCN(c4ccccn4)CC3)c3ccccc3n2)cc1 | -9.2% | 
4 | CCCN(CCC)C(=O)Cn1c(=O)n(-c2ccc(C)cc2)c(=O)c2ccc(C(=O)NCc3ccccc3Cl)cc21 | -1.51% | 
5 | CC(C)N(CCC(=O)c1ccc2ccccc2c1)Cc1ccccc1 |  | 5.62 µM (active)
6 | Cc1ccc(C(=O)Nc2cccc(C(=O)O)c2)cc1 | -31.7% | 
7 | CC(C)(C)c1ccc(S(=O)(=O)/C=C/C#N)cc1 |  | 2.82 µM (active)
8 | N/C(=N\OC(=O)c1ccccc1)c1ccccn1 | 15.7% | 
9 | CCOC(=O)CSc1nc2c(sc3ccccc32)c(=O)n1CCCN1CCCC1 | 0.849% [at 44.5 µM] | 
